Assay results taken from PubChem BioAssay.
For some of these results: Entries with a potency or affinity are not part of this list. Active and inactive are the calls of the source.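 How the source made its calls, unless noted: active means fluorescence ratio normalized to control raised more than 50% in primary screen plus both repeat runs; inactive means the rest.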

Key:
[1] = tested on: TRPC4 beta (transient receptor potential cation channel C4), mouse; experiment: TRPC4 cation channel opening, retest – cell-based, Fluo4 calcium, HEK293 TRPC4beta/mu-opioid, duplicates, 10 µM, confirmation (AID 2426); settings: Fluo4 calcium fluorescence, at 10 µM; stronger effect = higher value;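 on activation: percent rise of integrated ratio over buffer wells lacking compound which define 0%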
[2] = tested on: transient receptor potential cation channel C4 beta (TRPC4), mouse; experiment: TRPC4 cation channel opening, second retest – cell-based, second round, Fluo4, HEK293 TRPC4beta/mu-opioid, 1 µM, confirmation (AID 2461;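 active means primary screen active and over 50% activation in each of two duplicate runs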;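 on activation: 0% = wells without test compound as baseline of integrated fluorescence ratio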); settings: Fluo4 calcium fluorescence, at 1 µM; stronger effect = higher value
[3] = tested on: TRPC4 (transient receptor potential cation channel C4 beta), mouse; experiment: potentiation of DAMGO EC20 TRPC4 response – cell-based, second round, Fluo-4, HEK293 TRPC4beta/mu-opioid, 1 µM, confirmation (AID 2554;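 active means primary screen hit whose fluorescence ratio, in both repeats, exceeds the weak agonist control mean by 3 SD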); settings: DAMGO EC20, Fluo-4 calcium flux, at 1 µM; stronger effect = higher value
[4] = tested on: TRPC4 beta (transient receptor potential cation channel C4), mouse; experiment: potentiation of DAMGO EC20 TRPC4 response – cell-based, Fluo-4, HEK293 TRPC4beta/mu-opioid, confirmation (AID 2555;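 active means primary screen hit whose calcium fluorescence ratio, in both repeats, exceeds the weak agonist control mean by 3 SD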); settings: DAMGO EC20, Fluo-4 calcium flux, at 10 µM; stronger effect = higher value
[5] = molecular target: Short transient receptor potential channel 4 (Mus musculus) (UniProt Q9QUQ5); experiment: blockers of DAMGO-evoked TRPC4 calcium flux – cell-based, Fluo4, HEK293 TRPC4beta/mu-opioid, confirmation (AID 2636;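 active means calcium signal cut by more than 3 SD below the full-agonist control yet still positive, in both repeats and the earlier primary screen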); settings: at 10 µM; stronger effect = higher value
[6] = molecular target: Short transient receptor potential channel 4 (Mus musculus) (UniProt Q9QUQ5); experiment: blockers of DAMGO-evoked TRPC4 calcium flux – cell-based, second round, Fluo4, HEK293 TRPC4beta/mu-opioid, 1 µM, confirmation (AID 2637;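 active means calcium signal ratio cut to more than 3 SD under the fully stimulated control mean yet still positive, in both repeats and the primary screen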;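 on inhibition: percent of integrated ratio relative to wells lacking test compound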); settings: at 1 µM; stronger effect = higher value
[7] = molecular target: Short transient receptor potential channel 4 (Mus musculus) (UniProt Q9QUQ5); experiment: potentiation of DAMGO-evoked TRPC4 calcium signal – cell-based, HEK293 TRPC4/mu-opioid, Fluo-4 calcium, EC20 DAMGO, dose response (AID 434941;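 active means earlier screen potentiator hit that boosts the TRPC4 ion channel at some dose, with a dose response; inactive means no potentiation, no dose response, or not a prior hit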;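 further: calcium entry triggered by an EC20 dose of DAMGO at the co-expressed mu-opioid receptor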)
[8] = molecular target: Short transient receptor potential channel 6 (Mus musculus) (UniProt Q61143); experiment: TRPC6 blockade by TRPC4 inhibitor hits – cell-based, HEK293, membrane potential dye, duplicate, selectivity assay for TRPC4 inhibitor project, confirmation (AID 434948;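 active means active in primary screen and both duplicates, each dropping signal beyond three positive-control SD with fluorescence still positive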); settings: HEK293 TRPC6, membrane potential dye fluorescence, at 10 µM, stimulated with maximal-effect acetylcholine; stronger effect = higher value
[9] = molecular target: Short transient receptor potential channel 6 (Mus musculus) (UniProt Q61143); experiment: TRPC6 opening by TRPC4 activator hits – cell-based, HEK293, membrane potential dye, duplicate, selectivity assay for TRPC4 activator project, confirmation (AID 434950;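 active means membrane potential signal rise above negative control mean plus 3 SD in both duplicates, also active in the earlier TRPC4 screen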;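 on activation: 0% = buffer only wells and 100% = acetylcholine maximal-effect wells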); settings: HEK293 TRPC6, membrane potential fluorescence, at 10 µM; activation: stronger effect = higher value; outcome: activation
[10] = molecular target: Short transient receptor potential channel 6 (Mus musculus) (UniProt Q61143); experiment: positive modulators of mouse TRPC6 channel – HEK293 cells, membrane potential dye, duplicate, selectivity assay for TRPC4 potentiator project, confirmation (AID 434952;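 active means compound raising the membrane signal above positive-control mean plus 3 SD in both repeats, and a primary screen hit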); settings: HEK293 TRPC6, membrane potential dye fluorescence, at 10 µM, maximal acetylcholine added after compound; stronger effect = higher value
[11] = molecular target: Short transient receptor potential channel 4 (Mus musculus) (UniProt Q9QUQ5); experiment: calcium flux activators in TRPC4/5HT1a cells, counter-screen for TRPC4 activator project, cell-based, second counter screen, HEK293 TRPC4/5HT1a, Fluo-4 (AID 434977;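 active means calcium signal rise above buffer-control mean plus 5 SD in both duplicates, and also a hit in the primary screen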;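 on activation: plate controls were assay buffer for no effect and maximal serotonin response for full effect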); settings: Fluo-4 calcium flux, at 10 µM; stronger effect = higher value
[12] = serotonin-gated TRPC4 signal block – cell-based, second counter screen, HEK293 TRPC4/5HT1a, Fluo-4, counter-screen for TRPC4 inhibitor project, confirmation (AID 434978;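 active means primary screen active whose calcium signal fell more than 3 SD beyond the full-serotonin control mean in both duplicate plates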;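 on outcome: serotonin given first at submaximal then at maximal dose after compound preincubation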); settings: Fluo-4 calcium flux, at 10 µM, serotonin added to trigger calcium flux; stronger effect = higher value
[13] = tested on: TRPC4 (mouse), co-expressed with 5HT1a in HEK293; experiment: enhancement of serotonin-evoked TRPC4 response – cell-based, second counter screen, HEK293 TRPC4/5HT1a, Fluo-4, counter-screen for TRPC4 potentiator project, confirmation (AID 434979;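 active means signal rise over 3 SD above mean of control wells given weak agonist, in both repeats and first screen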); settings: Fluo-4 calcium flux, at 10 µM, serotonin added at its EC20 dose; stronger effect = higher value
[14] = nonspecific calcium rise without TRPC4 – cell-based, HEK293 mu-opioid receptor line, counter-screen for TRPC4 activator project, confirmation (AID 449723;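 active means hit in primary screen, with calcium signal over 5 SD above buffer well mean in both duplicates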;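 further: counter screen cells carry the mu-opioid receptor alone and lack TRPC4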); settings: HEK293 mu-opioid cells, Fluo-4 calcium fluorescence, at 10 µM; stronger effect = higher value
[15] = nonspecific potentiation of DAMGO calcium response – cell-based, HEK293 mu-opioid receptor line, counter-screen for TRPC4 allosteric potentiator project, confirmation (AID 449724;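 active means calcium signal rise more than 3 SD above the low-dose agonist control mean, in both duplicate plates and the primary screen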); settings: HEK293 mu-opioid receptor cells, Fluo-4 calcium flux, at 10 µM, compound added before EC20 DAMGO stimulus; stronger effect = higher value
[16] = molecular target: Short transient receptor potential channel 4 (Mus musculus) (UniProt Q9QUQ5); experiment: block of DAMGO-driven TRPC4 calcium entry – cell-based, HEK293 TRPC4/mu-opioid, Fluo-4 calcium, dose response (AID 434942;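 active means primary screen inhibitor hit that blocks the TRPC4 channel at some tested dose, yielding a dose curve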)
[17] = nonspecific flux increase, KCNQ1-free cells – parental CHO cells, counter-screen for KCNQ1 potentiator project (AID 493006;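 active means duplicate-averaged activation above buffer control mean plus 5 SD of those controls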;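 on activation: fluorescence ratio of max minus min over baseline after K+ and Tl+ depolarization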); settings: parental CHO-K1 cells, FluxOR thallium flux, at 10 µM; stronger effect = higher value
[18] = molecular target: Potassium voltage-gated channel subfamily KQT member 1 (Homo sapiens) (UniProt P51787); experiment: enhancement of KCNQ1 channel thallium flux – FluxOR thallium flux, CHO cells, duplicates, confirmation (AID 493007;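 active means potentiation averaged over duplicate wells exceeding buffer-only control mean by more than 3 SD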;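 further: 0% = buffer-only wells and 100% = R-L3 activator control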); settings: KCNQ1 cell line, FluxOR thallium flux fluorescence, at 10 µM; stronger effect = higher value, % of reference activator effect, buffer zero
[19] = molecular target: Potassium voltage-gated channel subfamily KQT member 2 (Rattus norvegicus) (UniProt O88943); experiment: KCNQ2 thallium flux enhancement – KCNQ2-CHO-K1 cells, selectivity assay for KCNQ1 potentiator project (AID 493009;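 active means mean duplicate potentiation above the buffer control mean plus 5 SD of buffer wells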;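 further: assay conditions were tuned for KCNQ1 rather than KCNQ2 modulators; signal is max minus min fluorescence divided by baseline after thallium stimulus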); settings: FluxOR thallium flux fluorescence, at 10 µM; stronger effect = higher value, scaled: buffer 0, activator control 100
[20] = molecular target: Potassium voltage-gated channel subfamily KQT member 1 (Homo sapiens) (UniProt P51787); experiment: KCNQ1 activators by electrophysiology – IonWorks patch clamp, KCNQ1-CHO cells, orthogonal assay for KCNQ1 potentiator project, confirmation (AID 493184;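 active means current rise at least 3 SD above the untreated control mean in each of two repeat wells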); settings: automated patch clamp current, at 10 µM; stronger effect = higher value

Sequence of Short transient receptor potential channel 4 (Mus musculus) (Q9QUQ5 whole entry, looked up): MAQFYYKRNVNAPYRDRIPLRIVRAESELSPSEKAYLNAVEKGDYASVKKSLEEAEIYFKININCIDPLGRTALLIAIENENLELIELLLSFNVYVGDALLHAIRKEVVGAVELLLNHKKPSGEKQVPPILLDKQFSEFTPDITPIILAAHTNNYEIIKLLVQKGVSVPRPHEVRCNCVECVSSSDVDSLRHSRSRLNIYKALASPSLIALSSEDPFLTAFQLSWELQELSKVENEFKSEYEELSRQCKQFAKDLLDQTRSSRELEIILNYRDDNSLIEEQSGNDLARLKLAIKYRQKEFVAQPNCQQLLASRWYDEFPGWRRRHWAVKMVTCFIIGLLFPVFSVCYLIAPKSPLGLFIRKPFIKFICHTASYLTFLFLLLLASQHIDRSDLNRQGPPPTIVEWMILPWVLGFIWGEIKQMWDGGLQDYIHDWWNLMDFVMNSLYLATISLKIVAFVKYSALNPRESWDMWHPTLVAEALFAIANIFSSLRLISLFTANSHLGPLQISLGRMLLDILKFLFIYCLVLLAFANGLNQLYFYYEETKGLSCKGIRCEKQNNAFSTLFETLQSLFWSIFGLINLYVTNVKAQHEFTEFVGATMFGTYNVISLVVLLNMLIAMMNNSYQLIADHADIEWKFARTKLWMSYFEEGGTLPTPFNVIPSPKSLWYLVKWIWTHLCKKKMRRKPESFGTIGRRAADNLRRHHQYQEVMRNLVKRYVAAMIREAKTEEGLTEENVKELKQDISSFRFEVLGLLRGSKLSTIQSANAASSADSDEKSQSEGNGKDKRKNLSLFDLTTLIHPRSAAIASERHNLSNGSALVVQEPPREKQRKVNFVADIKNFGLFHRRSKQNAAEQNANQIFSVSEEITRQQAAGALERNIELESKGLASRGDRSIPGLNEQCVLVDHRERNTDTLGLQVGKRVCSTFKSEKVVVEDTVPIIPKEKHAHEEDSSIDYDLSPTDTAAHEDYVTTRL
Sequence of Potassium voltage-gated channel subfamily KQT member 2 (Rattus norvegicus) (O88943 whole entry, looked up): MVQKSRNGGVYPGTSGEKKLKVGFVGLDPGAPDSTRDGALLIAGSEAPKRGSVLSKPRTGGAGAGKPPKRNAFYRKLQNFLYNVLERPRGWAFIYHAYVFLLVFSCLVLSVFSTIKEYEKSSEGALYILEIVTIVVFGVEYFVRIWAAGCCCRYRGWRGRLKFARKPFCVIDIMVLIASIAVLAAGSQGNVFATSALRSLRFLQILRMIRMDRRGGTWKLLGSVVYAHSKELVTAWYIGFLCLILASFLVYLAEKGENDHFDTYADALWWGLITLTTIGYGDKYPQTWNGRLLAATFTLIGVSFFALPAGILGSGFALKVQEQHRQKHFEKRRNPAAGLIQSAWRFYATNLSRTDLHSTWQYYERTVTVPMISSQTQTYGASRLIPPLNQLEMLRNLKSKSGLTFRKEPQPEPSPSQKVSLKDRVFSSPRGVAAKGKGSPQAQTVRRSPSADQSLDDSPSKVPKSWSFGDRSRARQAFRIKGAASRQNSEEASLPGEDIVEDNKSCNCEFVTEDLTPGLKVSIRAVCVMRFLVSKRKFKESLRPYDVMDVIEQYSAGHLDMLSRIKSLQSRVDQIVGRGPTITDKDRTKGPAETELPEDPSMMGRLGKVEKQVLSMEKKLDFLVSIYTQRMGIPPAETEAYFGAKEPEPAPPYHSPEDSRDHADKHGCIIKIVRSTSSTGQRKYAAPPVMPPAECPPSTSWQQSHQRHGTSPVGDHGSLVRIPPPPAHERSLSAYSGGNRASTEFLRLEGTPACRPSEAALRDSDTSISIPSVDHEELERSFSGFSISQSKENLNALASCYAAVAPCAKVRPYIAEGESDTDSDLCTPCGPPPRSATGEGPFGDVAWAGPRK
Sequence of Short transient receptor potential channel 6 (Mus musculus) (Q61143 whole entry, looked up): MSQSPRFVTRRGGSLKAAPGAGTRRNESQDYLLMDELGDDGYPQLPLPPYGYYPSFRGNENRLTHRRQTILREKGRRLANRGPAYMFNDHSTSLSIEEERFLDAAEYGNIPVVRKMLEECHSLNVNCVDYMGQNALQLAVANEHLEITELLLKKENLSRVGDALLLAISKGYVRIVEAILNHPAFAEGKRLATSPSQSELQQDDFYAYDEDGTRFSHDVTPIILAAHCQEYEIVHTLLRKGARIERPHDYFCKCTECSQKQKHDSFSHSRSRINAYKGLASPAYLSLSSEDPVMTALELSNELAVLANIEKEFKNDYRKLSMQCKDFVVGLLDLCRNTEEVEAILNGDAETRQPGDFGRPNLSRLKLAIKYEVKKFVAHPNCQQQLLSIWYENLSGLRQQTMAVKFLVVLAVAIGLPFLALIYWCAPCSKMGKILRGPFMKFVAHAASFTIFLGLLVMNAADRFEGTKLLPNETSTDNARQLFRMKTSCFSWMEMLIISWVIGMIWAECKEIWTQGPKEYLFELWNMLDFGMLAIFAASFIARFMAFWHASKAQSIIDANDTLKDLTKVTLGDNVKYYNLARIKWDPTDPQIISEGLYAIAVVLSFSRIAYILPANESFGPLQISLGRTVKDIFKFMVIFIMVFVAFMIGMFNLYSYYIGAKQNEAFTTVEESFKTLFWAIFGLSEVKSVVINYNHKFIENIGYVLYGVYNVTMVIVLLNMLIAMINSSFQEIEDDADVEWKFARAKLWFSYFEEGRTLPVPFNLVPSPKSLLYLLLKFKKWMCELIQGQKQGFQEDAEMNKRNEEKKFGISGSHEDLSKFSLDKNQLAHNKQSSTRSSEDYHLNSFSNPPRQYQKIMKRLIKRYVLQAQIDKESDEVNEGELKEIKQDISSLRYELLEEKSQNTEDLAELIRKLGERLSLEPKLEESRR
Sequence of Potassium voltage-gated channel subfamily KQT member 1 (Homo sapiens) (P51787 whole entry, looked up): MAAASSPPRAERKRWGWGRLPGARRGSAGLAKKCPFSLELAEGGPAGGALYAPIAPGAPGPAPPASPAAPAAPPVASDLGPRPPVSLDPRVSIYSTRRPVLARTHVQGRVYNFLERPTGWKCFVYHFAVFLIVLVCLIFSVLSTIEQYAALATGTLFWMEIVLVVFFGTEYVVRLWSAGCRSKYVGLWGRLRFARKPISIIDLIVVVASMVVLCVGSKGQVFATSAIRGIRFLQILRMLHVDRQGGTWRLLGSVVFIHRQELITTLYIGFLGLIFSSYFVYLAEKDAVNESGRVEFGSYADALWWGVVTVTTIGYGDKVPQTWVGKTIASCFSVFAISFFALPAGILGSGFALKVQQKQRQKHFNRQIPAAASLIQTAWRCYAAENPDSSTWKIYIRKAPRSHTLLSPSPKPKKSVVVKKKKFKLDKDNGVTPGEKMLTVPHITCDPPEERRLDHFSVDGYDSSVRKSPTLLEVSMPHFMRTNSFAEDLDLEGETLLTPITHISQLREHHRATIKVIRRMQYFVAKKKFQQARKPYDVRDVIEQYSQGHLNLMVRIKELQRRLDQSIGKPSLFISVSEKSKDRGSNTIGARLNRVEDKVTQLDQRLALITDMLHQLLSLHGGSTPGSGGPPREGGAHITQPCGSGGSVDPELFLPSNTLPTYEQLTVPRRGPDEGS

CC(NCc1cc(Br)ccc1OCC(=O)NCc1ccccc1)c1ccccc1 (stereo unspecified)
active: inhibition [5] 100% | activation [9] 55% | inhibition [12] 35.1%
inactive: outcome [1] | outcome [2] | outcome [3] | outcome [4] | outcome [6] | outcome [7] | outcome [8] | outcome [10] | outcome [11] | outcome [13] | outcome [14] | outcome [15]

Cc1ccccc1Nc1nc(NCc2ccco2)c2ccccc2n1
active: inhibition [6] 41% | inhibition [8] 43.5% | inhibition [12] 36.9%
inactive: outcome [1] | outcome [2] | outcome [3] | outcome [4] | outcome [5] | outcome [7] | outcome [9] | outcome [10] | outcome [11] | outcome [13] | outcome [14] | outcome [15]

Cc1ccc2c(nc3s/c(=C\c4ccc(-c5ccccc5C(=O)O)o4)c(=O)n32)c1C
active: activation [1] 232% | activation [9] 805% | activation [11] 182% | inhibition [12] 28.9% | activation [14] 203%
inactive: outcome [2] | outcome [3] | outcome [4] | outcome [5] | outcome [6] | outcome [7] | outcome [8] | outcome [10] | outcome [13] | outcome [15]

Cc1onc(-c2ccccc2)c1C(=O)NNC(=S)NC(=O)c1ccc(Cl)cc1Cl
active: activation [1] 274% | activation [2] 81% | activation [9] 28% | activation [11] 142% | activation [14] 96.9% | potentiation [18] 29.5%
inactive: outcome [3] | outcome [4] | outcome [5] | outcome [6] | outcome [7] | outcome [16] | outcome [8] | outcome [10] | outcome [12] | outcome [13] | outcome [15] | outcome [17] | outcome [19] | outcome [20]

O=C(N/N=C/c1cc([N+](=O)[O-])cc(Br)c1O)C12CC3CCC(CC(C3)C1)C2
active: activation [1] 82% | activation [9] 28.5% | activation [11] 68.6% | activation [14] 33.8% | activation [17] 158% | potentiation [18] 43.5% | potentiation [19] 163%
inactive: outcome [2] | outcome [3] | outcome [4] | outcome [5] | outcome [6] | outcome [7] | outcome [16] | outcome [8] | outcome [10] | outcome [12] | outcome [13] | outcome [15] | outcome [20]

C/C(=N/NC(=O)c1ccc(Cn2cccn2)o1)c1cccc(NC(=O)c2ccncc2)c1
inactive: outcome [2] | outcome [3] | outcome [4] | outcome [6] | outcome [7] | outcome [8] | outcome [10] | outcome [12] | outcome [13] | outcome [14] | outcome [15]
active: activation [1] 100% | inhibition [5] 97% | activation [9] 49% | activation [11] 11.3%

Cc1ccc(S(=O)(=O)NCCC(=O)NCC(c2ccco2)N2CCCCC2)cc1C (stereo unspecified)
inactive: outcome [2] | outcome [3] | outcome [4] | outcome [5] | outcome [7] | outcome [8] | outcome [10] | outcome [11] | outcome [12] | outcome [13] | outcome [14] | outcome [15]
active: activation [1] 82% | inhibition [6] 80% | activation [9] 37%

CCN1/C(=C\c2ccc3ccccc3[n+]2CC)Sc2cc(C)ccc21
active: activation [1] 544% | activation [2] 147% | potentiation [4] 18% | activation [11] 600% | potentiation [13] 110% | activation [14] 672% | activation [15] 27400%
inactive: outcome [3] | outcome [5] | outcome [6] | outcome [7] | outcome [16] | outcome [8] | outcome [9] | outcome [10] | outcome [12]

COc1ccc(Cl)cc1NC(=O)CNCC(c1ccccc1)N(C)C (stereo unspecified)
active: inhibition [5] 100% | inhibition [6] 60% | activation [9] 52.5%
inactive: outcome [1] | outcome [2] | outcome [3] | outcome [4] | outcome [7] | outcome [8] | outcome [10] | outcome [11] | outcome [12] | outcome [13] | outcome [14] | outcome [15]

Cc1cccc(C(=O)NNC(=S)NC(=O)c2ccccc2)c1
active: activation [1] 230% | activation [9] 54.5% | activation [11] 153% | activation [14] 83.3% | potentiation [18] 74.5% | potentiation [19] 192%
inactive: outcome [2] | outcome [3] | outcome [4] | outcome [5] | outcome [6] | outcome [7] | outcome [16] | outcome [8] | outcome [10] | outcome [12] | outcome [13] | outcome [15] | outcome [17] | outcome [20]

CC(C)(C)C(=O)NC(=S)NNC(=O)C(c1ccccc1)c1ccccc1
active: activation [1] 286% | activation [9] 46% | activation [11] 158% | activation [14] 119% | potentiation [18] 22%
inactive: outcome [2] | outcome [3] | outcome [4] | outcome [5] | outcome [6] | outcome [7] | outcome [16] | outcome [8] | outcome [10] | outcome [12] | outcome [13] | outcome [15] | outcome [17] | outcome [19] | outcome [20]

COc1ccc(C(=O)NNC(=S)NC(=O)c2ccccc2)cc1
active: activation [1] 130% | activation [9] 32% | activation [11] 87.5% | activation [14] 32.5% | potentiation [18] 58.5% | potentiation [19] 166%
inactive: outcome [2] | outcome [3] | outcome [4] | outcome [5] | outcome [6] | outcome [7] | outcome [16] | outcome [8] | outcome [10] | outcome [12] | outcome [13] | outcome [15] | outcome [17] | outcome [20]

Cc1ccccc1C(=O)NNC(=S)NC(=O)c1ccc(Cl)cc1Cl
inactive: outcome [2] | outcome [3] | outcome [4] | outcome [5] | outcome [6] | outcome [7] | outcome [16] | outcome [8] | outcome [10] | outcome [12] | outcome [13] | outcome [15] | outcome [17] | outcome [20]
active: activation [1] 293% | activation [9] 35% | activation [11] 182% | activation [14] 84.2% | potentiation [18] 117% | potentiation [19] 222%
